Results reported in PubChem BioAssay AID463195 (Sanford-Burnham Center for Chemical Genomics, 2010).
The whole screen tested about 330,000 compounds, of which about 4,600 (1.4%) were called active. What follows is part of a selection rich in actives, with near analogues and random picks from the rest. Values without a mark were called inactive.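 How the source made its calls: active means inhibition of 40% or more at the single tested concentration; inactive means the rest.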

test: growth inhibitors of isogenic TIM10 control yeast, primary screen, counter-screen for tim10-1 yeast inhibitor project, luminescence, uHTS (AID 463195);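 further: wild-type TIM10 isogenic control strain grown at permissive 25 °C; 0% = DMSO yeast wells and 100% = minimal medium wells without yeast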; conditions: S. cerevisiae TIM10 strain growth, BacTiter-Glo luminescence, 24 h; at 10 µM; stronger effect = higher value

Row | SMILES | inhibition
1 | COc1ccc(-c2oc3ncnc(NCCCO)c3c2-c2ccc(OC)cc2)cc1 | 17.8%
2 | CCOc1cc(-c2cc(-c3ccc(OC)cc3)nc(N)c2C#N)ccc1O | 34%
3 | Cc1ccc(C(=O)OCC(=O)NCc2cc(C)c(O)c(C)c2)cc1S(=O)(=O)N1CCCCC1 | 0.371%
4 | O=C1NC(Nc2nc3ccccc3s2)(C(F)(F)F)C(=O)N1C1CCCCC1 (stereo unspecified) | 52.6% (active)
5 | O=C(NCc1ccc(F)cc1)C1CCN(C(=O)Nc2ccc(F)cc2)CC1 | -14%
6 | CN(c1ccc(O)cc1)c1nc(-c2cccnc2)cs1 | -2.92%
7 | O=c1[nH]cnc2c1c(-c1ccccc1)cn2-c1ccc(F)cc1 | 42.6% (active)
8 | Cc1c(NC(=O)Nc2ccccc2Cl)sc(=S)n1C | 2.45%
9 | NC(=O)C[n+]1cccc(C(N)=O)c1 | 13.2%
10 | O=C(/C=C/c1c(F)cccc1Cl)Nc1nn[nH]n1 | 0.073%
11 | CC(=O)c1c(C)n([O-])c2ccccc2[n+]1=O | -2.57%
12 | CN(C)Cc1c(O)ccc2occ(C(O)c3ccccc3)c12 (stereo unspecified) | 9.39%
13 | CC1=NN(c2ccc(Cl)c(C(=O)O)c2)C(=O)/C1=C/c1ccc(-c2ccccc2[N+](=O)[O-])o1 | 12.6%
14 | C/C(=N\NC(=O)C(N)=O)c1ccc2c(c1)OCCO2 | 9.07%
15 | O=C(Nc1cccc(-c2nc3ncccc3o2)c1)c1ccco1 | 12.8%
16 | O=C(N/N=C/c1ccc(Cl)cc1)c1nc2ccc([N+](=O)[O-])cc2c(=O)[nH]1 | -0.404%
17 | CC(C)c1ccc(NC(=S)NC2CC3C=CC2C3)cc1 (stereo unspecified) | 41.7% (active)
18 | O=C(NCc1ccccc1)C(c1ccco1)N(C(=O)c1csnn1)c1ccccc1F (stereo unspecified) | 5.22%
19 | OC(CNCC1CCCO1)Cn1c2ccc(Br)cc2c2cc(Br)ccc21 (stereo unspecified) | 62.5% (active)
20 | CNC(=O)NC(=O)C(OC(=O)c1cccc(S(=O)(=O)N2CCCCC2)c1)c1ccccc1 (stereo unspecified) | 15.5%
21 | COC(=O)CNC(=O)c1cc(-c2ccncc2)nc2ccccc12 | -9.97%
22 | COC(=O)c1ccc(COc2cc([N+](=O)[O-])cc3cccnc23)cc1 | -32.2%
23 | O=C(NC1CC1)C(Cc1ccccc1)NS(=O)(=O)c1ccccc1F (stereo unspecified) | -6.34%
24 | Cc1ccc(S(=O)(=O)/N=C(/NC(=S)Nc2c(C)n(C)n(-c3ccccc3)c2=O)c2ccccc2)cc1 | 2.05%

Row | SMILES | inhibition
25 | CC(C)c1nc(SCC(=O)Nc2cccc(C(=O)O)c2)c2c3c(sc2n1)CCCC3 | 6.83%
26 | CSc1ccccc1-c1nnc(-c2ccc(Cl)cc2)o1 | 8.43%
27 | Cn1cccc1Cc1nnc(SCC(=O)NCCc2ccccc2)n1-c1ccc(F)cc1 | 10.2%
28 | CCOC(=O)CSc1nc(N2CCOCC2)c2c(c1C#N)CC(C(C)C)OC2 (stereo unspecified) | 20%
29 | O=S(=O)(c1cccc(-c2cn3ccccc3n2)c1)N1CCCC1 | 9%
30 | COC(=O)c1sccc1NC(=O)CSc1ccccc1NS(=O)(=O)c1cc(Cl)ccc1Cl | 10%
31 | Cc1cc(C(=O)CC#N)c(C)n1CC(F)(F)F | -1.63%
32 | c1ccc(-c2nccc(-c3ccc(-n4cnc5ccccc54)cc3)n2)nc1 | 46% (active)
33 | CC(C)c1ccc2c(c1)c(SC(C)(C)C)c(CC(C)(C)C(=O)O)n2Cc1ccc(Cl)cc1 | 3.33%
34 | O=C(COC(=O)c1ccc(Br)o1)NC12CC3CC(CC(C3)C1)C2 | 25.9%
35 | COc1ccc(N2C(=O)C(CC(=O)Nc3ccc(F)cc3)N(CCc3cccs3)C2=O)cc1 (stereo unspecified) | 27.1%
36 | COc1cccc(OCc2cc(C(=O)N3CCN(C(=O)c4ccco4)CC3)no2)c1 | 97.6% (active)
37 | NC(=O)NC(=O)C(OC(=O)CCNS(=O)(=O)c1ccccc1)c1ccccc1 (stereo unspecified) | 14.9%
38 | COc1ccc(CNC(=O)CCn2cccc2)cc1 | -5.68%
39 | Cc1ccc2occ(/C=N/NC(=O)c3ccccc3C)c(=O)c2c1 | 20.6%
40 | O=C(CCC1CCCN(C(=O)c2ccc(F)c(F)c2)C1)N1CCN(c2ccccn2)CC1 (stereo unspecified) | 13.4%
41 | COc1ccc(Nc2ccc([N+](=O)[O-])cn2)cn1 | 1.7%
42 | CCN1/C(=C\c2ccc3ccccc3[n+]2CC)Sc2cc(C)ccc21 | 78.3% (active)
43 | CSCCC(NS(=O)(=O)/C=C/c1ccccc1)C(=O)N1CCC(C)CC1 (stereo unspecified) | 43.1% (active)
44 | O=C(Nc1cccc(F)c1)[C@@H]1CCCN1 | -11.2%
45 | N/C(=N\OC(=O)CC1CCCCC1)c1ccccc1 | 38%
46 | COc1cccc(NC(=O)C(=O)c2cn(CC(=O)N3CCOCC3)c3ccccc23)c1 | 11.5%
47 | CC1=C/C(=N\OS(=O)(=O)c2ccccc2)C=CC1=O | 69.4% (active)
48 | Cc1nccc(-c2ccc(-n3c(C)ccc3C)cc2)n1 | 6.83%

Row | SMILES | inhibition
49 | Cc1cccc(NC(=S)NCc2ccc3[nH]c4c(c3c2)CCCC4)c1 | 42.9% (active)
50 | CC(C)[C@@H](C(=O)O)N(Cc1cccc(CN([C@H](C(=O)O)C(C)C)S(C)(=O)=O)c1)S(C)(=O)=O | 10.1%
51 | CC(=O)Nc1ccc(S(=O)(=O)N(C)CC(=O)NCCC2=CCCCC2)cc1 | 3.82%
52 | Cc1c(CC(=O)N2CCN(C(=O)C3COc4ccccc4O3)CC2)c(=O)oc2c(O)c(O)ccc12 (stereo unspecified) | 14.5%
53 | CCn1nnc(NC(=O)c2cc(Cl)c(OC)c(Cl)c2)n1 | -27.2%
54 | N/C(=N\OC(=O)N1c2ccccc2Sc2ccccc21)c1ccc(Br)cc1 | -9.5%
55 | COc1ccccc1NC(=O)CSc1nnc(Cn2nnc(-c3ccccc3)n2)n1-c1ccccc1 | 6.08%
56 | O=C(CN1CCN(S(=O)(=O)c2ccc3ccccc3c2)CC1)NC(=O)NC1CCCCC1 | 44.2% (active)
57 | COC(C[C@@H](O)C[C@H](O)[C@H](C)OCc1ccccc1)OC | -0.06%
58 | COc1ccc(C(=O)Nc2sc(C)c(C)c2CN2CCOCC2)cc1 | 29%
59 | C[C@@H]1C(c2ccc(F)cc2)=NN(c2ccc(Br)cc2)[C@H]1C(=O)N1CCOC1=O | 44.2% (active)
60 | COc1ccc(Nc2cc(C)nc(-n3nc(C)cc3C)n2)cc1 | 42.6% (active)
61 | COc1ccc(-c2cc(C3CCN(c4ncccc4[N+](=O)[O-])CC3)[nH]n2)cc1 | 33%
62 | CC(=O)Oc1ccc(N(C(C)=O)S(=O)(=O)c2ccc3ccccc3c2)cc1Br | 48.2% (active)
63 | Nc1ccccc1SC(C[N+](=O)[O-])c1ccccc1 (stereo unspecified) | 59.3% (active)
64 | CCCCC1S/C(=N/N=C/c2cccs2)NC1=O (stereo unspecified) | 5.03%
65 | CSc1ccc(C(=O)C2CCCN(C(=O)c3ccc(C)nc3)C2)cc1 (stereo unspecified) | -8.56%
66 | CCOCCCNC(=O)c1cn(CC(C)C)c(=O)c2c1c1ccccc1n2C | 3.76%
67 | CN(C)C(=O)COC(=O)c1cccc(S(=O)(=O)N2CC3(C)CC2CC(C)(C)C3)c1 (stereo unspecified) | 5.89%
68 | COc1ccc(C(=O)Nc2ccccc2C(=O)N2CCN(c3ccccc3)CC2)cc1 | 14.5%
69 | O=c1oc2ccccc2cc1-c1csc(Nc2ccc(O)cc2)n1 | 43.9% (active)
70 | Cn1c2c(c(=O)n(C)c1=O)C(c1cccc([N+](=O)[O-])c1)Nc1ccccc1O2 (stereo unspecified) | -3.02%
71 | O=C(Nc1ccc(Br)cn1)c1ccc([N+](=O)[O-])cc1Cl | 14.3%
72 | CCN(CC(=O)Nc1ccc(OC)cc1)C(=O)CSCc1ccc(C)cc1 | -9.01%

Row | SMILES | inhibition
73 | CCN(CC(=O)NC(C)C)C(=O)c1cc(S(=O)(=O)N2CCCCC2)ccc1N1CCCCC1 | -4.18%
74 | COc1ccccc1C(=O)N/C(=C/c1ccco1)C(=O)Nc1ccc(C(=O)O)cc1 | -3.06%
75 | CN1C(=O)c2ccc(C(=O)Nc3ccc(Br)cn3)cc2C1=O | 3.52%
76 | O=C(NC(=O)c1ccccc1N1CCCCC1)Nc1ccc(Br)cc1 | 14.8%
77 | O=C(c1ccc(F)cc1)C1CCN(Cc2cn[nH]c2-c2ccccc2)CC1 | 7.29%
78 | COc1ccc(NC(=O)ON=C2c3ccccc3-c3ccccc32)cc1 | 8.51%
79 | COC(=O)C(C)NC(=O)COc1ccc2ccccc2c1 (stereo unspecified) | 4.55%
80 | CCN(CCCCOC(=O)c1ccc(OC)c(OC)c1)C(C)Cc1ccc(OC)cc1 (stereo unspecified) | -1.12%
81 | O=C(Nc1cccc(Cl)c1Cl)c1ccccc1NC(=O)C1CC=CCC1C(=O)O (stereo unspecified) | -0.652%
82 | O=C(CCc1nc(-c2ccccc2)no1)Nc1cccc(C(=O)NC2CC2)c1 | -6.75%
83 | CC(C)c1ccc(S(=O)(=O)N2CCN(C(C)C(=O)NC3CCCC3)CC2)cc1 (stereo unspecified) | -30.5%
84 | COc1ccc2c(c1)c(C(=O)N/N=C/c1cccs1)c(C)n2C | 24%
85 | O=[N+]([O-])c1cccc2ncccc12 | -18%
86 | O=C1Oc2ccccc2C(=O)/C1=C/c1ccccc1O | 61.4% (active)
87 | Cc1c(C(=O)OC(C)C)sc(NC(=O)c2cccnc2)c1C#N | 6.36%
88 | O=C(c1snnc1-c1ccccc1)N1CCOCC1 | 15.4%
89 | COC(=O)Cc1c(O)ccn(Cc2cccc(C(F)(F)F)c2)c1=O | 11.1%
90 | Fc1ccc(-n2c(Cc3ccccc3)nnc2SCc2nc(-c3ccc(Cl)cc3)no2)cc1 | 41% (active)
91 | CCCC(=O)n1nc(NCc2ccc(OC)cc2)nc1NCc1ccc(OC)cc1 | -4.33%
92 | COC(=O)c1sccc1NC(=O)COc1ccc(Cl)cc1 | 12.6%
93 | COc1cc(C(=O)NCC(=O)N2CC=C(c3ccccc3)CC2)cc(OC)c1OC | 20.4%
94 | NS(=O)(=O)c1ccc(CCNC(=S)Nc2ccc(S(N)(=O)=O)cc2)cc1 | 1.03%
95 | O=C(CN1CCCCC1)NC(=O)Nc1ccccc1F | -12.6%
96 | O=C(NCCCCc1ccccc1)C1CC(c2ccc([N+](=O)[O-])cc2)=NO1 (stereo unspecified) | -15.3%
